Test results taken from PubChem BioAssay AID1159580 (chemical genetic matrix, 2015).
The whole screen tested about 5,500 compounds, of which about 2,000 (36%) were called active. Inconclusive results (about 18%) are left out. Rule as the data show it: active = normalized growth mostly below about 0.91 (no sharp cut-off); inconclusive = no clear call, values can overlap the other calls; inactive = mostly above about 0.92. The list shows a part of the results.

Assay: chemical genetic growth profiling, strain panel (AID 1159580);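 also: tested at 20 µM; growth read once vehicle control cultures reached saturation at 30 °C; 1 = growth at the plate median or of vehicle wells; lower values mean less growth of the strain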
Conditions: S. cerevisiae deletion strains, growth OD
[1] = locus YDL101C, strain DUN1, stronger effect = lower value
[2] = locus YHR030C, strain SLT2, stronger effect = lower value

Measured: normalized growth

Cc1ccc(S(=O)(=O)n2c(Sc3ccc([N+](=O)[O-])cc3[N+](=O)[O-])nc3cc(C)ccc32)cc1
inactive: locus YAR019C, strain CDC15, stronger effect = lower value 0.996 | locus YBL105C, strain PKC1, stronger effect = lower value 0.972 | locus YBR135W, strain CKS1, stronger effect = lower value 0.983 | locus YBR136W, strain MEC1, stronger effect = lower value 0.986 | locus YBR160W, strain CDC28, stronger effect = lower value 0.986 | locus YDL017W, strain CDC7, stronger effect = lower value 0.986 | locus YDL028C, strain MPS1, stronger effect = lower value 0.992 | [1] 0.989 | locus YDL108W, strain KIN28, stronger effect = lower value 0.987 | locus YDL132W, strain cdc53, stronger effect = lower value 0.989 | locus YDL214C, strain PRR2, stronger effect = lower value 0.947 | locus YDR052C, strain DBF4, stronger effect = lower value 0.987 | locus YDR054C, strain cdc34, stronger effect = lower value 0.986 | locus YDR226W, strain ADK1, stronger effect = lower value 0.987 | locus YDR477W, strain SNF1, stronger effect = lower value 0.968 | locus YER123W, strain YCK3, stronger effect = lower value 0.92 | locus YER133W, strain GLC7, stronger effect = lower value 0.945 | locus YFL009W, strain cdc4, stronger effect = lower value 0.989 | locus YFL029C, strain CAK1, stronger effect = lower value 0.988 | locus YFR003C, strain YPI1, stronger effect = lower value 0.986 | locus YFR019W, strain FAB1, stronger effect = lower value 0.961 | locus YFR028C, strain CDC14, stronger effect = lower value 0.99 | locus YGR040W, strain KSS1, stronger effect = lower value 0.97 | locus YGR052W, strain FMP48, stronger effect = lower value 0.966 | locus YGR092W, strain DBF2, stronger effect = lower value 0.86 | locus YHR079C, strain IRE1, stronger effect = lower value 0.884 | locus YHR082C, strain KSP1, stronger effect = lower value 1.04 | locus YHR205W, strain SCH9, stronger effect = lower value 0.868 | locus YIL147C, strain SLN1, stronger effect = lower value 0.99 | locus YJL095W, strain BCK1, stronger effect = lower value 0.879 | locus YJL128C, strain PBS2, stronger effect = lower value 0.939 | locus YJL157C, strain FAR1, stronger effect = lower value 0.936 | locus YJR016C, strain ILV3, stronger effect = lower value 0.986 | locus YJR066W, strain TOR1 (second series), stronger effect = lower value 0.898 | locus YJR066W, strain TOR1, stronger effect = lower value 1 | locus YKL048C, strain ELM1, stronger effect = lower value 0.947 | locus YKL067W, strain YNK1, stronger effect = lower value 0.935 | locus YKL101W, strain HSL1, stronger effect = lower value 0.917 | locus YKL193C, strain SDS22, stronger effect = lower value 0.996 | locus YKL203C, strain TOR2, stronger effect = lower value 1 | locus YLR133W, strain CKI1, stronger effect = lower value 0.932 | locus YLR403W, strain SFP1, stronger effect = lower value 0.917 | locus YML070W, strain DAK1, stronger effect = lower value 0.926 | locus YMR001C, strain CDC5, stronger effect = lower value 0.987 | locus YMR205C, strain PFK2 (second series), stronger effect = lower value 0.947 | locus YMR277W, strain FCP1, stronger effect = lower value 0.988 | locus YNL006W, strain LST8, stronger effect = lower value 0.971 | locus YNL020C, strain ARK1, stronger effect = lower value 0.898 | locus YNL161W, strain CBK1, stronger effect = lower value 0.968 | locus YNL183C, strain NPR1, stronger effect = lower value 0.958 | locus YNL207W, strain RIO2, stronger effect = lower value 0.984 | locus YNL222W, strain SSU72, stronger effect = lower value 0.975 | locus YNL307C, strain MCK1 (second series), stronger effect = lower value 0.901 | locus YOL078W, strain AVO1, stronger effect = lower value 0.987 | locus YOL136C, strain PFK27, stronger effect = lower value 0.919 | locus YOR061W, strain CKA2, stronger effect = lower value 0.873 | locus YOR119C, strain RIO1, stronger effect = lower value 1.03 | locus YOR231W, strain MKK1, stronger effect = lower value 0.887 | locus YOR329C, strain SCD5, stronger effect = lower value 0.968 | locus YPL031C, strain PHO85, stronger effect = lower value 0.951 | locus YPL153C, strain RAD53, stronger effect = lower value 0.964 | locus YPL204W, strain HRR25, stronger effect = lower value 0.931 | locus YPL209C, strain IPL1, stronger effect = lower value 0.971 | locus YPL256C, strain CLN2, stronger effect = lower value 0.862 | locus YPR025C, strain CCL1, stronger effect = lower value 0.988 | locus YPR106W, strain ISR1, stronger effect = lower value 0.989 | locus YPR111W, strain DBF20, stronger effect = lower value 0.966 | strain NNK1, stronger effect = lower value 0.982 | strain TSCII, stronger effect = lower value 0.986
active: [2] 0.839 | locus YLR113W, strain HOG1, stronger effect = lower value 0.748

Cc1nc(-c2nnc(Sc3ccc(C(F)(F)F)cc3[N+](=O)[O-])n2C)cs1
inactive: locus YAL013W, strain DEP1, stronger effect = lower value 1.01 | locus YBR229C, strain ROT2, stronger effect = lower value 1.01 | locus YCL061C, strain MRC1, stronger effect = lower value 0.995 | [1] 1 | locus YDR150W, strain NUM1, stronger effect = lower value 0.993 | locus YEL061C, strain CIN8, stronger effect = lower value 0.998 | locus YGR078C, strain PAC10, stronger effect = lower value 1.01 | [2] 0.965 | locus YHR087W, strain rtc3, stronger effect = lower value 1.02 | locus YJR043C, strain POL32, stronger effect = lower value 1.01 | locus YJR075W, strain HOC1, stronger effect = lower value 0.987 | locus YLR039C, strain RIC1, stronger effect = lower value 0.965 | locus YLR058C, strain SHM2 (second series), stronger effect = lower value 1.01 | locus YLR085C, strain ARP6, stronger effect = lower value 1.14 | locus YLR262C, strain YPT6, stronger effect = lower value 0.844 | locus YML094W, strain GIM5, stronger effect = lower value 1.01 | locus YMR219W, strain ESC1, stronger effect = lower value 1 | locus YMR263W, strain SAP30, stronger effect = lower value 1.02 | locus YNL153C, strain GIM3, stronger effect = lower value 0.998 | locus YNL298W, strain CLA4 (second series), stronger effect = lower value 1.01 | locus YNL322C, strain KRE1, stronger effect = lower value 1 | locus YNR030W, strain Alg12, stronger effect = lower value 1.01 | locus YPL055C, strain LGE1, stronger effect = lower value 1.02 | locus YPL241C, strain CIN2, stronger effect = lower value 1 | locus YPR135W, strain CTF4, stronger effect = lower value 0.956
